Assay results taken from PubChem BioAssay AID1159580 (chemical genetic matrix, 2015).
Several values for one entry are separate records, joined by “and”; a condition that tells them apart may be missing. Equal values may be shown once. The campaign covered roughly 5,500 compounds. About 2,000 (36%) were called active. Inconclusive results (about 18%) are left out. Rule as the data show it: active = normalized growth mostly below about 0.91 (no sharp cut-off); inconclusive = no clear call, values can overlap the other calls; inactive = mostly above about 0.92. This is one part of the list.

Test: chemical genetic growth profiling, strain panel (AID 1159580);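 also: tested at 20 µM; growth read once vehicle control cultures reached saturation at 30 °C; 1 = growth at the plate median or of vehicle wells; lower values mean less growth of the strain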
Conditions: S. cerevisiae deletion strains, growth OD

Measured: normalized growth

Nc1ccc(N=Nc2ccccc2)c(N)n1
inactive: locus YAL013W, strain DEP1, hits give low values 0.984 | locus YBR171W, strain sec66, hits give low values 0.96 | locus YBR229C, strain ROT2, hits give low values 1 | locus YCL029C, strain bik1, hits give low values 1.03 | locus YCR088W, strain abp1, hits give low values 0.945 | locus YDL005C, strain med2, hits give low values 1 | locus YDL035C, strain GPR1, hits give low values 0.932 | locus YDL040C, strain nat1, hits give low values 0.978 | locus YDL074C, strain BRE1, hits give low values 0.866 | locus YDL101C, strain DUN1, hits give low values 0.968 | locus YDL134C, strain PPH21, hits give low values 0.999 | locus YDL185W, strain tfp1, hits give low values 0.998 | locus YDR001C, strain nth1, hits give low values 1 | locus YDR101C, strain arx1, hits give low values 0.995 | locus YDR150W, strain NUM1, hits give low values 1.01 | locus YDR159W, strain sac3, hits give low values 0.884 | locus YDR162C, strain NBP2, hits give low values 0.939 | locus YDR318W, strain mcm21, hits give low values 0.951 | locus YDR388W, hits give low values 0.997 | locus YDR502C, strain sam2, hits give low values 0.954 | locus YEL037C, strain rad23, hits give low values 0.922 | locus YEL061C, strain CIN8, hits give low values 0.997 | locus YER110C, hits give low values 1.01 | locus YER155C, strain BEM2, hits give low values 1.03 | locus YER167W, strain BCK2, hits give low values 1.02 | locus YGL078C, strain dbp3, hits give low values 0.937 | locus YGL086W, strain mad1, hits give low values 0.971 | locus YGL167C, strain pmr1, hits give low values 0.977 | locus YGL248W, strain PDE1, hits give low values 0.989 | locus YGR078C, strain PAC10, hits give low values 0.918 | locus YGR229C, strain SMI1, hits give low values 0.996 | locus YGR252W, strain gcn5, hits give low values 0.943 | locus YHR030C, strain SLT2, hits give low values 0.995 and 0.956 | locus YHR079C, strain IRE1 (second series), hits give low values 0.99 | locus YHR079C, strain IRE1, hits give low values 0.965 | locus YHR094C, strain hxt1, hits give low values 1.02 | locus YHR129C, strain ARP1, hits give low values 1.01 | locus YHR200W, strain rpn10, hits give low values 0.983 | locus YIL066C, strain RNR3, hits give low values 0.956 | locus YIL073C, strain SPO22, hits give low values 0.972 | locus YIL125W, strain kgd1, hits give low values 1.02 | locus YIR030C, strain dcg1, hits give low values 1.02 | locus YJL092W, strain hpr5, hits give low values 0.945 | locus YJL095W, strain BCK1, hits give low values 0.833 and 0.952 | locus YJL115W, strain asf1, hits give low values 1.01 | locus YJL134W, strain LCB3, hits give low values 1 | locus YJL154C, strain vps35, hits give low values 0.98 | locus YJL168C, strain set2, hits give low values 1 | locus YJL187C, strain SWE1 (second series), hits give low values 0.961 | locus YJR043C, strain POL32, hits give low values 0.984 | locus YJR066W, strain TOR1, hits give low values 0.91
active: locus YAL021C, strain ccr4, hits give low values 0.597 | locus YAL026C, strain drs2, hits give low values 0.262 | locus YAL030W, strain snc1, hits give low values 0.909 | locus YBL061C, strain skt5, hits give low values 0.841 | locus YBR009C, strain hhf1, hits give low values 0.635 | locus YBR021W, strain FUR4, hits give low values 1.16 [resistant] | locus YBR023C, strain chs3, hits give low values 0.764 | locus YBR231C, strain swc5, hits give low values 0.742 | locus YBR279W, strain paf1, hits give low values 0.807 | locus YCL011C, strain gbp2, hits give low values 0.78 | locus YCL016C, strain dcc1, hits give low values 0.739 | locus YCL069W, strain vba3, hits give low values 0.725 | locus YDL192W, strain arf1, hits give low values 0.901 | locus YDR069C, strain doa4, hits give low values 0.846 | locus YDR137W, strain rgp1, hits give low values 0.351 | locus YDR195W, strain ref2 1.61 [resistant] | locus YDR297W, strain sur2, hits give low values 0.828 | locus YDR334W, strain swr1, hits give low values 0.833 | locus YDR335W, strain msn5, hits give low values 0.785 | locus YDR392W, strain spt3, hits give low values 0.6 | locus YEL003W, strain gim4, hits give low values 0.712 | locus YEL061C, strain CIN8 (second series), hits give low values 0.838 | locus YER015W, strain faa2, hits give low values 0.794 | locus YER016W, strain bim1, hits give low values 0.853 | locus YER111C, strain swi4, hits give low values 0.801 | locus YER155C, strain BEM2 (second series), hits give low values 0.226 | locus YFR010W, strain ubp6, hits give low values 0.862 | locus YGL173C, strain kem1, hits give low values 0.668 | locus YGL227W, strain vid30, hits give low values 0.83 | locus YGL240W, strain doc1, hits give low values 0.832 | locus YGL253W, strain hxk2, hits give low values 0.695 | locus YGR135W, strain pre9, hits give low values 0.854 | locus YHR013C, strain ard1, hits give low values 0.573 | locus YHR027C, strain rpn1, hits give low values 0.798 | locus YHR142W, strain chs7, hits give low values 0.543 | locus YJL095W, strain BCK1 (second series), hits give low values 0.478 | locus YJL129C, strain trk1, hits give low values 1.14 [resistant] | locus YJL164C, strain tpk1, hits give low values 0.759 | locus YJL166W, strain qcr8, hits give low values 0.494 | locus YJL187C, strain SWE1, hits give low values 0.727
